Screens as filed in PubChem.
The list is not random: actives were taken first. Their share in the collection is about 5.5%.
VP16 counter: counter-screen for ROR gamma inhibitors: Gal4-VP16 reporter; Drosophila S2 Gal4-VP16 UAS-luciferase, luminescence, 20 h; Potency, µM (series often up to 53.6 µM), inactives show at the top dose activity, negative = inhibition, actives largely listed as inhibitors; 310,000 compounds, 3.5% hits;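 note: Gal4-VP16 expression switched on by copper sulfate through the metallothionein promoter; potency is the fitted concentration of half-maximal effect; % is set by controls: 0 for no effect and ±100 for the full control effect; nearly all actives have a fitted effect of over 50% in size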
CtBP-E1A inh: inhibitors of CtBP/E1A interaction | 340,000 compounds, 0.49% hits | activity change, % (concentration not given with the values) | AlphaScreen GST-E1A/His-CtBP binding, 1536-well; hits give low values | AID 651724; in the data active = activity change below about -65%; inconclusive = mostly about -30% to -63%; note: % is set by controls: 0 for no effect and ±100 for the full control effect
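GST-E1A and His-tagged CtBP (125 nM each as 5X stock) were preincubated with pin-transferred compound for 2 h at 37 °C in the dark, then glutathione donor and nickel acceptor beads were added for 1 h before AlphaScreen reading.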
MBNL1-CUG inh: inhibitors of human MBNL1 binding to CUG repeat RNA. Q9NR56. TR-FRET MBNL1-His/biotin-(CUG)12 binding, 665/545 ratio. Potency, µM (doses to about 57.5 µM), for the others: at the highest dose activity change, negative = inhibition, hits mostly inhibitors. 280,000 compounds, 0.036% hits. AID 2675; active = well fitted inhibition curve with a large enough effect in the signal ratio, with a control signal flat, not every such curve was filed as active; inconclusive = small, poorly fitted or top-dose-only effect, or effect the other way, or a change in a side signal; inactive = no such curve, though single readings can be large or run the other way; the % refers to the signal ratio; note: potency is the fitted concentration of half-maximal effect; % is set by controls: 0 for no effect and ±100 for the full control effect
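Compounds (final 92 nM to 58 uM) are added to His-tagged MBNL1 and biotin-(CUG)12, then terbium anti-His antibody and streptavidin-XL665 (5 nM final). After 60 min at room temperature, the 665/545 nm ratio is read.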
RORgamma inh: ROR gamma (mouse) transcription inhibition. 310,000 compounds, 5.4% hits. Drosophila S2 Gal4-RORgamma UAS-luciferase reporter, 20 h. Potency, µM (top dose mostly 53.6 µM), for the others: top-dose activity change, negative = inhibition, most hits filed as inhibitors. P51450; note: potency is the fitted concentration of half-maximal effect; % is set by controls: 0 for no effect and ±100 for the full control effect; nearly all actives have a fitted effect of over 60% in size
Target sequence (P51450 whole entry, looked up, the tested form may be a part): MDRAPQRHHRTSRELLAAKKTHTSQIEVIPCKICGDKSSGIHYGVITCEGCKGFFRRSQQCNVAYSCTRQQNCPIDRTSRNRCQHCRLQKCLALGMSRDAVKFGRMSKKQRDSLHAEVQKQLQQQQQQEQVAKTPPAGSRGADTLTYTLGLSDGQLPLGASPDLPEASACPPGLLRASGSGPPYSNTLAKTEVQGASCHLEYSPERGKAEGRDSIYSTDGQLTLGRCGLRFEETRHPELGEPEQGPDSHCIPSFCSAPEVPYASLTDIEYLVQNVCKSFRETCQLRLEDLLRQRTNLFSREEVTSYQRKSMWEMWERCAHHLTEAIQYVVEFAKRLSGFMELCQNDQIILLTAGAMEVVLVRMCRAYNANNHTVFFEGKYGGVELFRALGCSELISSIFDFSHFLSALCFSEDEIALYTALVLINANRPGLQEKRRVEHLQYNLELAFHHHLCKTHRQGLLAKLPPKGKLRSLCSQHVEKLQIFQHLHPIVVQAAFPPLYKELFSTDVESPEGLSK
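Using a luciferase readout, inhibitors were identified by reduced reporter activity in Drosophila cells coexpressing a copper-inducible Gal4–ROR gamma fusion and UAS-driven Photinus luciferase, incubated 20 hr after 700 uM copper sulfate.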
Six1-Eya2 inh: blocks human Six1 binding to Eya2 | AlphaScreen GST-Six1/His-Eya2 binding, biochemical; hits give low values | activity change, % (test concentration not listed) | 360,000 compounds, 0.56% hits; in the data active = activity change below about -65%; inconclusive = mostly about -30% to -63%; note: % is set by controls: 0 for no effect and ±100 for the full control effect
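GST-Six1 + His-Eya2 (5X stock: 250/500 nM); Tris pH 8.0, 300 mM NaCl, 0.05% BSA, 0.02% Tween 20; GSH donor/Ni acceptor beads; 1 h 37 °C dark; AlphaScreen readout.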
CBFb RUNX1 block: blocks binding between human CBF-beta and RUNX1; Q01196+Q13951; AlphaScreen CBFb-His/RUNX1-biotin binding, biochemical; Potency, µM (titrated, usually from 59.8 µM), without a hit: at the highest dose activity, negative = inhibition, usual class: inhibitors; 230,000 tested, under 10 active; note: % of control where 0% means no effect
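Interaction loss through any mechanism counts as activity. Pre-formed complex of His-CBF-beta and biotin-RUNX1 (30 nM apiece) is incubated with compound 15 min, then with 50 ng nickel and 50 ng streptavidin beads for 90 min before AlphaScreen detection.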
* = called active by the depositor; u = inconclusive; x = not tested or not shown; [ ] = dose if it differs, or a comment. Unless noted, calls come from the whole dose curve; as a rule, active = well fitted curve in the direction sought with a large enough effect; inconclusive = small, poorly fitted or top-dose-only effect, or another doubt; inactive = no such curve, though single readings can be large; an effect the other way counts as inactive or inconclusive.

SMILES	VP16 counter	CtBP-E1A inh	MBNL1-CUG inh	RORgamma inh	Six1-Eya2 inh	CBFb RUNX1 block
COc1c(OC(C)=O)ccc(/C=C/c2ccc3cccc(OC)c3n2)c1[N+](=O)[O-]	-17%	-8	19%	u	-8	-20%
Cc1sc(NC(=O)CN2CCCC2)nc1-c1ccc2c(c1)CCN2C(=O)c1cccc(F)c1	u	-18	0%	11µM*	-17	x
CCN(Cc1cc(=O)n2ccsc2n1)Cc1nc2ccccc2c(=O)[nH]1	10µM*	-22	-2%	2.2µM*	-26	-7%
CCOC(=O)c1c(C)[nH]c(C(=O)N/N=C\c2ccccc2Cl)c1C	u	-19	x	8.9µM*	-13	4%
O=C(NNC(=O)c1cccnc1SCc1cccc([N+](=O)[O-])c1)c1ccccn1	5µM*	u	u	3.5µM*	0	-5%
CCOC(=O)C1=C(c2ccccc2)NC(=S)NC1C (configuration not stated)	u	-1	3%	10µM*	-13	7%
O=C(COC(=O)C1CC2C=CC1C2)Nc1ccccc1[N+](=O)[O-] (configuration not stated)	x	2	x	x	-27	x
C=CCNC(=S)N/N=C/c1ccc(N(CC)Cc2ccccc2)cc1	0.71µM*	-17	17%	0.5µM*	-15	-6%
CCNC(=S)NS(=O)(=O)c1ccc(C)cc1	u	-2	-4%	u	6	-4%
CCC(=O)Nc1ccc(Cl)c(NC(=S)NC(=O)c2cc3ccccc3o2)c1	3.5µM*	-5	-13%	u	1	-6%
COc1ccc2cc(C(=O)C3CCCN(Cc4cnc(N5CCOCC5)s4)C3)ccc2c1 (configuration not stated)	-3%	-17	8%	7%	-28	-12%
O=C(NC(=S)Nc1ccc(N2CCOCC2)cc1)c1cccs1	u	x	14%	2.8µM*	-1	-5%
CCCCc1cc2c(cn1)=C(OC(=O)c1cccs1)C(C)(OC(=O)CC)C(=O)C=2 (configuration not stated)	x	x	x	x	x	-13%[13.1 µM]
CCCN(CCC)Cc1cc(=O)oc2cc(C)cc(C)c12	x	16	x	x	15	x
CC(=O)C1=C(C)NC(SCC(=O)c2ccc(C)cc2)=C(C#N)C1c1ccco1 (configuration not stated)	2.8µM*	x	u	u	x	8%
COC(=O)Cc1cc(=O)n2[nH]c(C)c(-c3ccccc3)c2n1	4µM*	1	3%	3.5µM*	-2	-9%
CCCCCCCCCC(=O)O	-6%	1	x	1%	3	9%[21.7 µM]
COC(=O)NC(/C=C/c1ccco1)[C@@]1(C(=O)OC)CCCC1=O (some centres not stated)	5%[10 µM]	x	x	1%[10 µM]	x	1%[13.1 µM]
COCC(=O)N(Cc1ccc(OC)cc1)Cc1nc2ccccc2c(=O)[nH]1	x	3	4%	29%[0.365 µM]	-3	7%
COc1ccc2nc(C)c3c(c2c1)OC(C(C)(Cl)Br)C3 (configuration not stated)	-23%	1	6%	5µM*	-1	5%
CC(=O)Nc1ccc(NC(=S)Nc2ccc(F)cc2)cc1	-2%	1	-5%	-26%	16	2%
CC(=O)c1cccc(NC(=S)NC2CCCCC2)c1	u	-13	0%	10µM*	-2	6%
C=CCC(Nc1ccc(OC)cc1)(C(=O)OCC)c1ccccc1 (configuration not stated)	3%	x	x	-17%	x	-9%
N#C/C(=C\c1cc(Cl)cc(Cl)c1)c1cccnc1	x	x	x	x	x	-2%
CC1(C)Cc2c(oc3ncn4ncnc4c23)CO1	-1%	1	-12%	3%	0	12%
O=S(=O)(NC(=S)c1ccccc1)c1ccccc1	x	5	x	x	6	x
Cc1c(CC(=O)N[C@@H](C)C(=O)O)c(=O)oc2cc3occ(-c4ccccc4)c3cc12	-2%	x	16%	-6%	-69*	x
Cc1cc(C)c(S(=O)(=O)ON2C(=O)c3ccccc3C2=O)cc1C	16µM*	0	0%	14µM*	-20	-2%
O=C(NCc1nnnn1-c1ccc(F)cc1)c1ccc(S(=O)(=O)N2CCOCC2)cc1	x	1	x	x	-4	x
